# Screening data from PubChem.
# Shn3 3UTR inh: Schnurri-3 reporter inhibition in Clone20 osteoblasts; 360,000 tested, 0.52% active; AID 588674; Clone20 osteoblast Shn3 3'UTR firefly luciferase, 24 h; inhibition, % at 12.5 µM;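 active = mean inhibition of at least 75% with every replicate also reaching 75%; inconclusive = mean inhibition at least 75% but some replicate below; inactive = mean inhibition below 75%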;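 note: 0% = median of neutral control wells and 100% = pilot-screen positive control compound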
# EBV LMP1 NFkB: inhibitors of Epstein-Barr LMP1-induced NF-kappaB reporter | 350,000 tested, 0.69% active | inhibition, % at 12.5 µM | AID 504558 | LMP1-induced NF-kappaB luciferase reporter cells, luminescence; in the data active = inhibition above about 41%; inconclusive = no clear call, values can overlap the other calls;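 note: 0% = neutral control wells and 100% = reference inhibitor control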
# TRPM1 prom inh: reduces MITF-dependent TRPM1 promoter luciferase signal. SK-MEL-5 TRPM1 promoter luciferase, 24 h. inhibition, % at 12.5 µM. 330,000 tested, 0.83% active;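 active = mean inhibition across replicates of 60% or more, whatever share of single replicates reaches that level; inconclusive = some that reach 60%, reason not given; inactive = mean inhibition across replicates below 60%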
# PAX8 inh HTS: PAX8 transcriptional activity inhibition; RMG-I TPO-luciferase reporter, SteadyGlo, 24 h; inhibition, % at 12.6 µM; 360,000 tested, 1.2% active;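 active = mean replicate inhibition at least 60% with every replicate also reaching 60%; inconclusive = only one of the two criteria is met; inactive = mean below 60% and not all replicates reaching 60%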;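 note: luciferase light reporting Pax8 driven TPO promoter activity; plate controls were median of neutral control wells for no effect and mitoxantrone controls for full effect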
# aSyn UTR inh: MLPCN primary screen, SNCA 5' untranslated region | alpha-synuclein 5'UTR reporter, inhibitor activity | inhibition, % (tested at 7.5 µM) | 300,000 tested, 0.82% active | AID 1813; in the data active = inhibition above about 60%; inconclusive = no clear call, values can overlap the other calls;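 note: H4 neuroglioblastoma cells stably carrying SNCA 5'UTR luciferase fusion; 0% = DMSO wells and 100% = positive control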
# Active calls of the source: *; ? = inconclusive; · = no result given. Most compounds without a hit are left out; they make up all but 2.1% or so of the library.
SMILES,Shn3 3UTR inh,EBV LMP1 NFkB,TRPM1 prom inh,PAX8 inh HTS,aSyn UTR inh
Cn1nnnc1Sc1ncnc2scc(-c3ccc(Br)cc3)c12,96*,15,94*,100*,·
C[C@H](CO)N1C[C@H](C)[C@H](CN(C)C)Oc2cc(C#CC3CCCC3)ccc2S1(=O)=O,·,·,·,9,·
NS(=O)(=O)c1ccc(CCN2C(=O)/C(=C\c3ccc(Cl)cc3)SC2=S)cc1,18,24,-7,112*,-33
CCN(CC)CCN(C(=O)c1ccc2c(c1)OCCO2)c1nc2cc3c(cc2s1)OCO3,-27,4,-9,-13,-50
Cc1ccc(-c2cn(-c3ccccc3)c3[n+]2CCCS3)cc1,77,4,43,79*,2
CCN(CC)S(=O)(=O)c1ccc(C(=O)NCC(=O)N/N=C/c2ccccc2OC)cc1,3,-3,5,1,4
Clc1ccc2nc(N3CCCCC3)[nH]c2c1,-89,-20,-25,·,-123
O=C(NCCCCc1ccccc1)c1cccc(NC(=O)C2CCCCC2)c1,11,5,-9,2,·
CCN(CC(=O)Nc1c(F)cccc1F)C(=O)c1cc([N+](=O)[O-])ccc1N1CCCCC1,5,4,20,80*,58
COc1ccccc1NC(=O)C1=C(C)Nc2nc(-c3ccccc3)nn2C1c1ccccn1 (configuration not stated),12,5,-7,·,21
Cc1ccc(C(=O)NCC2CCCO2)cc1N1CCCC1=O (configuration not stated),-7,-7,-8,·,22
Nc1ccc(-c2nc3ccc(C(=O)O)cc3s2)cc1,69,78*,115*,103*,95*
CCOC(=O)/C(C#N)=C\c1cccnc1,-12,-7,-3,4,-25
CC(=O)N1c2ccc(S(=O)(=O)N3CCC(C(=O)N4CCC(C)CC4)CC3)cc2CC1C (configuration not stated),37,5,9,25,0
COc1ccccc1C(=O)O/N=C(\N)c1ccccn1,-38,22,-6,7,31
O=C(C[C@H]1CC[C@H]2[C@@H](COC[C@H](O)CN2C(=O)Nc2ccc(C(F)(F)F)cc2)O1)NC1Cc2ccccc2C1,·,·,·,74*,·
COc1ccc(C2=Nn3c(nnc3-c3ccncc3)SC2)cc1OC,1,10,-60,·,72*
COc1cc(/C=N/NC(=S)Nc2cccc(C(=O)O)c2)ccc1O,17,74*,40,80*,70*
CCC(/C=N/Nc1ccc(S(=O)(=O)N2CCCC2)cc1[N+](=O)[O-])CC,-21,-1,10,22,22
COc1ccc(Cl)cc1Cn1c(C)c(C(=O)NCc2ccccc2C(F)(F)F)sc1=O,12,·,·,0,·
Cc1cccc2cc(C#N)c(SCC#N)nc12,27,-2,15,-36,85*
COc1nc(C)nc2c1sc1nc3c(cc12)COC(C)(C)C3,-43,-21,-75,·,-145
O=[N+]([O-])c1ccc(-c2csc3[n+]2CCS3)cc1,-18,0,1,·,-13
CCOCCCNC(=O)CN1C(=O)/C(=C\c2ccc(C)cc2)Sc2ccccc21,3,69*,-2,-4,-5
CC1(C)CC(CC(=O)Nc2nccs2)(c2ccccc2)CCO1 (configuration not stated),0,9,0,69*,-17
SMILES,Shn3 3UTR inh,EBV LMP1 NFkB,TRPM1 prom inh,PAX8 inh HTS,aSyn UTR inh
C=CC[C@H](CC(=O)N(CCO)Cc1ccccc1)C(=O)N[C@@H](COC(=O)[C@H](CC=C)CC(=O)OC(C)(C)C)Cc1c[nH]c2ccccc12,-9,-3,0,103*,·
CO[C@@H]1CN(C)C(=O)c2ccc(NS(=O)(=O)CC(F)(F)F)cc2OC[C@@H](C)N(Cc2nccs2)C[C@@H]1C,·,·,·,-11,·
O=C(C[C@H]1CC[C@@H]2[C@H](COC[C@H](O)CN2S(=O)(=O)c2ccc(Cl)cc2)O1)NCc1ccc(Cl)c(Cl)c1,·,·,·,31,·
C[C@H](CO)N1C[C@H](C)[C@@H](CN(C)Cc2ccncc2)Oc2ccc(NC(=O)Nc3ccc(C(F)(F)F)cc3)cc2CC1=O,·,·,·,90*,·
CCOc1ccccc1-n1nnnc1SCC(=O)NCc1ccco1,-10,-1,·,-3,4
c1ccc2c(C3=NNC(=NC4CC4)SC3)c[nH]c2c1,10,40,34,-22,40
COc1cc(/C=C2/CCC/C(=C\c3cc(O)c(OC)c(Cl)c3)C2=O)cc(Cl)c1O,45,-12,5,81*,-143
COc1ccc(N(CC(=O)Nc2ccccc2C(=O)N2CCCC2)S(=O)(=O)c2ccccc2)cc1,15,63*,-10,0,11
Cc1cc(C2=NNC(=NC3CC3)SC2)c(C)n1-c1ccccc1,94*,74*,100*,77*,95*
CCCCN1C(=O)CC(SC2CC(=O)N(CCCC)C2=O)C1=O (configuration not stated),2,0,-8,9,·
CCOC(=O)Nc1sc2c(c1C#N)CCC(C)C2 (configuration not stated),-30,-14,-88,·,-161
C[C@@H]1CN([C@H](C)CO)C(=O)c2cccc(NC(=O)Nc3ccc(C(F)(F)F)cc3)c2O[C@H]1CN(C)C(=O)NC1CCCCC1,·,·,·,28,·
CCCCCCCCCCn1c2c(c(=N)c3c1CCC3)CCC2,71,?,81*,·,71*
CC(Nc1ncnc2sccc12)c1ccccc1 (configuration not stated),87*,24,23,25,45
CC1CCN(c2nc3ccc(C(=O)O)cc3s2)CC1,55,63*,90*,·,106*
CC(=O)O[C@@]12CO[C@@H]1C[C@H](O)[C@@]1(C)C(=O)[C@H](O)C3=C(C)[C@@H](OC(=O)[C@H](O)[C@@H](NC(=O)OC(C)(C)C)c4ccccc4)C[C@](O)([C@@H](OC(=O)c4ccccc4)[C@H]21)C3(C)C,·,·,·,·,72*
Cc1cc(Br)ccc1NC(=O)C1CCN(C(=O)c2ccco2)CC1,7,-11,3,-1,9
O=C(CCC1CCCC1)Nc1ccccc1-c1ccccc1,12,7,2,6,39
COc1ccc(C(Nc2cc(C)ccn2)c2ccc3ccc(C)nc3c2O)cc1 (configuration not stated),4,1,14,18,4
Nc1c(C(=O)Nc2ccc(S(=O)(=O)N3CCCC3)cc2)sc2nc3ccc(OC(F)(F)F)cc3cc12,61,-238,83*,42,109*
O=C1c2ccc(Oc3cccc([N+](=O)[O-])c3)cc2C(=O)N1c1ccccn1,7,-7,4,3,14
Cc1ccc(S(=O)(=O)N(C)C[C@@H]2Oc3ccc(NC(=O)Nc4ccc(C(F)(F)F)cc4)cc3CC(=O)N([C@@H](C)CO)C[C@@H]2C)cc1,·,·,·,81*,·
C[C@@H]1CN([C@H](C)CO)C(=O)c2cc(NS(=O)(=O)c3ccc(Cl)cc3)ccc2O[C@@H](C)CCCCO[C@H]1CN(C)S(=O)(=O)c1ccccc1,·,·,·,60,·
Cc1cnc(C(=O)OC(C)C(=O)Nc2ccc(Oc3ccccc3)cc2)cn1 (configuration not stated),-26,71*,-24,-19,·
COc1ccc(/C=C/C(=O)OC2CCCCC2CN(C)C)cc1 (configuration not stated),27,-3,4,-8,16
CCc1ccc(-c2nc(CSCC(=O)N3CCN(c4ccccn4)CC3)c(C)o2)cc1,18,4,64*,25,82*
CCOC(=O)CS(=O)(=O)c1nc(-c2ccc(F)cc2)cc(C(F)(F)F)n1,97*,69*,99*,·,-33
C[C@@H]1CCCCO[C@@H](CN(C)C(=O)NC2CCCCC2)[C@@H](C)CN([C@H](C)CO)C(=O)c2cc(NS(=O)(=O)c3ccc(Cl)cc3)ccc2O1,·,·,·,-20,·
